Drawing on PubChem BioAssay (NCATS), this text covers viability and Potency for eight compounds.

Results filed as inconclusive are left out. Unmarked numbers belong to inactive results. Activity calls are given as the source filed them. Calls come from the whole dose curve; as a rule, active = well fitted curve in the direction sought with a large enough effect; inconclusive = small, poorly fitted or top-dose-only effect, or another doubt; inactive = no such curve, though single readings can be large; an effect the other way counts as inactive or inconclusive.

Assay [1] in a line: BET inhibitor-based combinations targeting novel dependencies in MECOM-rearranged (r) AML: SET-2 cell line (AID 2202231).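 Note: plate controls were DMSO treated cells for no effect and wells without cells for full effect; nearly all actives have a fitted effect of over 35% in size.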 To be noted: SET-2 AML cells viability, CellTiter-Glo luminescence, 48 h; viability: active compounds read low, series mostly up to about 46 µM. The method, boiled down: (§1)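 Luminescent ATP readout (CellTiter-Glo) after 48 hr drug exposure gives viability. Curves span 11 concentrations and are normalized to DMSO and empty wells. Activity is reported as area under the curve and its Z-transform within each cell line.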
(In general: In ATP-based viability assays light output follows the ATP content of the culture.)

Assay [2] deals with Retinal dehydrogenase 2 (Homo sapiens) (UniProt O94788). The assay is described as follows: qHTS for Inhibitors of the Aldehyde Dehydrogenase Family (ALDH1A2) Confirmation screens (AID 2061314). Note: potency is the fitted concentration of half-maximal effect; nearly all actives have a fitted effect of over 65% in size. In general terms: Quantitative high-throughput screening tests each substance at several concentrations.
Assay [3] has as its target Retinaldehyde dehydrogenase 3 (Homo sapiens) (UniProt P47895). The assay is described as follows: qHTS for Inhibitors of the Aldehyde Dehydrogenase Family (ALDH1A3) Primary screen (AID 2061315).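 Note: plate controls were DMSO vehicle for no effect and reference inhibitor for full effect.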
The target in assay [4] is Aldehyde dehydrogenase 1A1 (Homo sapiens) (UniProt P00352). The assay is described as follows: qHTS for Inhibitors of the Aldehyde Dehydrogenase Family (ALDH1A1) Confirmatory screens (AID 2061316). Note: potency is the fitted concentration of half-maximal effect; nearly all actives have a fitted effect of over 65% in size.
Assay [5] in a line: BET inhibitor-based combinations targeting novel dependencies in MECOM-rearranged (r) AML: OCI-AML3 cell line (AID 2202232). Note: nearly all actives have a fitted effect of over 35% in size. Note: potency is the fitted concentration of half-maximal effect. Particulars: Potency: OCI-AML3 viability. The method, boiled down:
as §1

A short description of assay [6]: BET inhibitor-based combinations targeting novel dependencies in MECOM-rearranged (r) AML: MV-4-11 cell line (AID 2202233). Note: nearly all actives have a fitted effect of over 45% in size. Note: potency is the fitted concentration of half-maximal effect. A digest of the protocol:
(§2)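 Luminescent ATP readout (CellTiter-Glo, 15 min at room temperature) after 48 hr drug exposure gave viability. Dose-response curves, normalized to DMSO and empty-well controls, were summarized as area under the curve and its mean-centred Z-score.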

The nature of assay [7]: BET inhibitor-based combinations targeting novel dependencies in MECOM-rearranged (r) AML: HNT-34 cell line (AID 2202234). Note: nearly all actives have a fitted effect of over 35% in size. Note: potency is the fitted concentration of half-maximal effect. The method, boiled down:
as §2

Assay [8] deals with Aldehyde dehydrogenase, mitochondrial (Homo sapiens) (UniProt P05091). The assay is described as follows: qHTS for Inhibitors of the Aldehyde Dehydrogenase Family (ALDH2) Primary screen (AID 2061308).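 Note: plate controls were vehicle for no effect and reference inhibitor for full effect; nearly all actives have a fitted effect of over 55% in size.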
Assay [9] can be described thus: BET inhibitor-based combinations targeting novel dependencies in MECOM-rearranged (r) AML: UCSD-AML1 cell line (AID 2202235). Note: nearly all actives have a fitted effect of over 40% in size. Note: potency is the fitted concentration of half-maximal effect. The method, boiled down:
as §2

Assay [10] can be described thus: BET inhibitor-based combinations targeting novel dependencies in MECOM-rearranged (r) AML: AML-191 cell line (AID 2202236; note: nearly all actives have a fitted effect of over 35% in size; note: potency is the fitted concentration of half-maximal effect). The method, boiled down:
as §1

Assay [11] can be described thus: BET inhibitor-based combinations targeting novel dependencies in MECOM-rearranged (r) AML: AML-194 cell line (AID 2202237; note: nearly all actives have a fitted effect of over 40% in size; note: potency is the fitted concentration of half-maximal effect). The method, boiled down: as §1

One may read the viability as a read-out of living cells in per cent, often relative to untreated cells. On to `CCCCCCCCCCCCCCCC(=O)O[C@H]1[C@@H](O)[C@@H](O)[C@@H]([C@H](NC(=O)[C@@H]2C[C@@H](CCC)CN2C)[C@H](C)Cl)O[C@@H]1SC`, for which the viability in [1] is 108%.
Consider `O=C(O)c1ccc(-n2cccc2/C=C2\SC(=O)N(Cc3ccc(Cl)cc3)C2=O)cc1`, for which the results for the Potency in [2] and in [4] were 17.8 µM (active) and 4 µM (active), respectively. For the same compound, the Potency result in assay [3] was “inactive”.
Consider `COC(=O)Nc1ccc(-c2nc(N3CCOCC3)c3cnn(C4CCN(C(=O)OC)CC4)c3n2)cc1`, for which the Potency in [5] was 4.17 µM (active); in assay [6], 1.18 µM (active); in [7], 742 nM (active).
For `CCCc1cc2c(N3CCN(C4=NCC(C)(C)S4)CC3)ncnc2s1`, in assay [3], the Potency entry is “inactive”.
Take `Cc1nc(N)sc1-c1ccnc(Nc2ccc(N3CCOCC3)cc2)n1`: the Potency result in [8] is “inactive”. Besides, the Potency in assay [5] was 11.8 µM (active); in assay [6], 0.186 µM (active); in [7] it was 2350 nM (active); in [9], 833 nM (active); in assay [10], 7.42 µM (active); in assay [11], 4.17 µM (active).
Take `Clc1ccccc1CN1CCc2sccc2C1`: the viability in [1] was 111%. Further, the Potency result in assay [5], in assay [7], in [9], in assay [10] and in assay [11] was “inactive” in each case.
Consider `CS(=O)(=O)N1CCc2c(-c3cnc(N)nc3)nc(N3CCOCC3)nc21`, for which the Potency result in assay [8] and in assay [3] was “inactive” throughout. Also, the Potency in [6] is 4.68 µM (active).
Take `CN1CCN2c3ncccc3Cc3ccccc3C2C1` (stereo unspecified): in assay [1], the viability is 102%. The Potency result in [5], in assay [6], in assay [7], in assay [9], in [10] and in assay [11] was “inactive” throughout.
